A1 inh: inhibitors of the anti-apoptotic protein A1, read as caspase activation; 330,000 tested, 0.066% active; MEF A1-2A-BIM cells, Caspase-Glo 3/7 luminescence, 3 h; percent of clofoctol response, vehicle zero; caspase activation, % (concentration not given with the values);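 active = over half of replicate activation scores above 10%, or exactly half above 10 with the replicate mean above 10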
NALP1 yeast inh: blocks the NALP1 inflammasome reconstituted in yeast. inhibition, % at 10 µM. 280,000 tested, 0.61% active. S. cerevisiae NALP1/ASC/caspase-1 growth, X-gal OD620, 72 h; in the data active = inhibition mostly above about 24%, no sharp cut-off; inactive = mostly below about 32%
SUMO Mot1 rescue: blocks SUMOylation pathway, rescuing yeast Mot1-301 growth; 320,000 tested, 1% active; growth rescue, % at 18.8 µM; AID 2716; S. cerevisiae Mot1-301 growth rescue, ATP luminescence, 38.5C; percent above DMSO median, 100 means doubled;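 active = every valid replicate shows activation above 250% relative to neutral control wells; inactive = the rest, any valid replicate at or below 250%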;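 note: OY570 slx delta 5 strain wells were the positive control but not used for scaling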
CHT allo act: allosteric activators of human choline transporter CHT | Q9GZV3 | B-score at 10 µM | 310,000 tested, 0.49% active | CHT-expressing cells, membrane potential dye, choline EC20; hits give high values; LV-AA mutant CHT in HEK293 cells | AID 488977;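 active = initial fluorescence not abnormally high and integrated response B-score, plate-corrected, over 3 SD above library mean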
Target sequence (Q9GZV3 whole entry, looked up): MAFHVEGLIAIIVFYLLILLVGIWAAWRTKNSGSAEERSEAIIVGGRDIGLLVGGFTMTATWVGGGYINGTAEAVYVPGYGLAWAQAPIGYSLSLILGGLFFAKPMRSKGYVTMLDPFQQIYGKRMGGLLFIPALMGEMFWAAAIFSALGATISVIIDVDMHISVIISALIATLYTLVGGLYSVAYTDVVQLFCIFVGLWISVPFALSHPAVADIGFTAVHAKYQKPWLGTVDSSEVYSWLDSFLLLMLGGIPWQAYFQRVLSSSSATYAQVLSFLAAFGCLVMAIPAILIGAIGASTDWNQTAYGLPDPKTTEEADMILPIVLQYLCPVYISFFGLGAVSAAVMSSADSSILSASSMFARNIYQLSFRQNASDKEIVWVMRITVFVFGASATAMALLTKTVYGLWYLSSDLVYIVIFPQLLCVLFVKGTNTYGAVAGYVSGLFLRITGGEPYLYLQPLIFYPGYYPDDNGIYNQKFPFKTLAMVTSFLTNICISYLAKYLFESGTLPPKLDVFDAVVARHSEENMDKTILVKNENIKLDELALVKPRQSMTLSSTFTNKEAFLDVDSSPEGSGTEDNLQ
NLRP3 yeast inh: blocks the NALP3 inflammasome reconstituted in yeast. Yeast reconstituted NLRP3/ASC/caspase-1, beta-gal luminescence, 24 h. inhibition, % at 10 µM. 330,000 tested, 0.39% active. AID 2825;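 active = inhibition of 50% or more; inactive = inhibition below 50%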;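 note: plate controls were induced DMSO wells for no effect and uninduced yeast grown without galactose for full effect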
CHT inh: inhibits the human high affinity choline transporter; 310,000 tested, 0.86% active; AID 488975; CHT-expressing cells, membrane potential dye, choline response; hits give low values; B-score at 10 µM; Q9GZV3;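 active = B-score over 3 SD under the library average, and starting fluorescence ratio not unusually high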;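 note: choline stimulus applied at its EC90 after an EC20 pre-addition; B-score computed on integrated fluorescence ratio after choline addition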
CHT act confirm: confirmation of human choline transporter (CHT) activators | CHT-expressing cells, membrane potential dye fluorescence (FDSS); % of choline EC20–EC90 response window; HEK293 expressing CHT LV-AA mutant; choline added at its EC20 | 2,500 tested, 91% active | shares compounds with CHT allo act | activation, % at 10 µM;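 active = primary screen active, with duplicate mean activation above negative control mean plus 3 SD, cut at about 11% in these data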
HEK293 MP dye: CHT activator counter-screen hit in parental HEK293 cells; shares compounds with CHT allo act; membrane potential dye fluorescence (FDSS); measured after EC20 choline addition; ratio readout change at 10 µM, hits read low; 2,500 tested, 62% active; AID 623908;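 active = duplicate-averaged ratio beyond 3 SD from buffer wells, up or down, though filed actives are nearly all decreases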
Active calls of the source: *; i = inactive; . = not tested or not shown. The list is not random: actives were taken first. Their share in the collection is about 3%.

SMILES | A1 inh | NALP1 yeast inh | SUMO Mot1 rescue | CHT allo act | NLRP3 yeast inh | CHT inh | CHT act confirm | HEK293 MP dye
Cn1c(=O)n(C)c2cc(/C=N/n3cnnc3)ccc21 | 0 | -6 | 7 | 8.7* | 3 | i | 70* | -69*
COc1ccc(C(=O)Cc2ccc(OC)c(OC)c2)cc1 | -6 | 30 | -8 | i | 20 | i | . | .
COc1ccc(C)cc1Nc1n[n+](-c2ccccc2)c(-c2ccc(OC)c(OC)c2OC)s1 | 0 | 10 | -6 | 9.9* | 18 | i | 15* | i
CC(=O)c1ccc(NS(=O)(=O)c2cccc(C(=O)Nc3ccccc3C(=O)O)c2)cc1 | -1 | 16 | -4 | i | 14 | i | . | .
CC(=O)Nc1nc2n(n1)C(c1ccccc1)C=C(c1ccccc1)N2 (configuration not stated) | 1 | -14 | -2 | i | 3 | i | . | .
Cc1cc(O)c(C(C[N+](=O)[O-])c2ccc(Cl)cc2)c(=O)o1 (configuration not stated) | 0 | 14 | -5 | i | -7 | i | . | .
O=C(O)c1ccc(/C=N\Nc2ccc(S(=O)(=O)N3CCOCC3)cc2[N+](=O)[O-])cc1 | 0 | -15 | -41 | i | 17 | i | . | .
NC(N)=N/N=C/c1ccc2cccc(OCc3ccccc3)c2n1 | 0 | -5 | -7 | 6.3* | 8 | i | 14* | i
O=C(COC(=O)/C=C/c1cccc(F)c1)NC(=O)NCc1ccccc1 | 0 | . | -3 | . | 13 | . | . | .
Cc1nc(CC(=O)c2ccc(O)cc2O)cs1 | -1 | -2 | 6 | i | 1 | i | . | .
COc1cccc(CN2CCNC(=O)C2CC(=O)NCCCN2CCCC2=O)c1 (configuration not stated) | 0 | 36 | -13 | i | 6 | i | . | .
COc1ccc(CCC(=O)Nc2cc(S(=O)(=O)N3CCCCC3)ccc2N(C)C)cc1 | -1 | . | -16 | . | -2 | . | . | .
CCN(CC)c1ccc(-c2nnc(SCC(=O)N(CCOC)c3c(N)n(CC(C)C)c(=O)[nH]c3=O)o2)cc1 | 0 | . | 0 | i | 10 | i | . | .
Cc1cc(NC(=O)CSc2ccc3nnc(-c4cccs4)n3n2)no1 | 0 | 16 | 11 | 9.9* | 5 | i | 22* | -33*
COc1ccc2c(c1)c1c3n2CCN(C)C3=NCC1 | -1 | 6 | -8 | i | 3 | i | 53* | -60*
c1ccc(-c2cccc(-c3ccccn3)n2)nc1 | 0 | 51* | 6 | i | 47 | i | 14* | -47*
Cc1c(C)c2ccc(OC(C)C(=O)NCCCN3CCOCC3)c(C)c2oc1=O (configuration not stated) | 0 | 23 | -14 | i | 13 | i | . | .
Cc1cc(=O)n2c(sc3ccccc32)c1C#N | 1 | 3 | -30 | i | 7 | i | . | .
CCCn1c2c(c(=N)c3c1CCC3)CCC2 | -1 | 7 | -8 | 6.6* | 13 | i | 59* | -52*
CNc1cc(C)nc(N2CCOCC2)n1 | 0 | 22 | 98 | i | -1 | i | 53* | -43*
O=C(CSC1=NCCN1)Nc1cccc([N+](=O)[O-])c1 | 1 | -2 | 3 | 6.7* | 1 | i | 51* | -45*
Cc1ccc(O)c(-c2cc(-c3ccc(F)cc3)no2)c1 | -6 | -1 | -12 | i | 24 | i | . | .
CCC(=O)N1CCN(c2ccccc2NC(=O)c2ccc([N+](=O)[O-])o2)CC1 | 1 | 8 | 140 | 8.9* | 35 | i | 12* | i
C=CCN(Cc1ccc(Cl)s1)C(=O)c1cc(S(=O)(=O)N2CCOCC2)ccc1F | 1 | . | -8 | . | 9 | . | . | .
Clc1cccc(Cl)c1/C=N/Nc1c(Cl)cncc1Cl | 0 | 2 | -22 | i | 1 | i | . | .
SMILES | A1 inh | NALP1 yeast inh | SUMO Mot1 rescue | CHT allo act | NLRP3 yeast inh | CHT inh | CHT act confirm | HEK293 MP dye
Clc1ccc2c(c1)-c1[nH]ncc1CS2 | 0 | 14 | -16 | i | 13 | i | . | .
COc1ccccc1CN(C(=O)Cc1cccs1)C(C(=O)NC1CCCC1)c1ccncc1 (configuration not stated) | 1 | -16 | 10 | i | 3 | i | 0 | i
Cc1csc2cc(-c3cccc([N+](=O)[O-])c3)c(-c3cccc([N+](=O)[O-])c3)c[n+]12 | 1 | 3 | -2 | 9.3* | 3 | i | 86* | -87*
COC(=O)CSc1cc(C)nc2ccc(OC)cc12 | -1 | 7 | 16 | i | 6 | i | 44* | -50*
Oc1ccc(/C=N/Nc2cc(N3CCOCC3)nc(N3CCOCC3)n2)cc1O | 1 | 11 | -7 | 7.1* | 14 | i | 47* | -62*
Cc1ccc(N/C(N)=N/c2nc(CSc3nnc(N)s3)cc(=O)[nH]2)cc1 | 0 | 3 | -7 | i | -1 | i | 5 | i
O=C(COC(=O)C1CCN(c2ccc(C(F)(F)F)cn2)CC1)NC1CCCCC1 | 0 | . | -3 | i | 3 | i | 6 | i
CC(=O)Oc1ccccc1C(=O)N(C1CCCCC1)C1CCCCC1 | 0 | 22 | 5 | i | 9 | i | . | .
CCCCC(=O)Nc1ccccc1N1CCN(c2ccccc2)CC1 | 0 | 10 | 0 | i | 15 | i | 22* | i
CCOc1ccc(C(C(=O)NC(C)(C)C)N(CCOC)C(=O)CCC(=O)Nc2ccccn2)cc1 (configuration not stated) | 1 | 3 | -17 | i | 21 | i | . | .
CN1CCN(c2ccc([N+](=O)[O-])cc2NC(=O)c2cccs2)CC1 | -2 | 13 | 11 | 6.6* | 29 | i | 52* | -82*
Cc1noc2ncnc(Oc3ccc4ccccc4c3)c12 | 0 | 6 | 10 | i | 29 | i | . | .
Cc1ccc(CNC(=O)CNC(=O)c2ccc(C(C)(C)C)cc2)n1C | -1 | . | -5 | . | 16 | . | . | .
CN1C(=O)c2ccc(N3CCCC3)cc2C1=O | 1 | 40 | -24 | i | 3 | i | . | .
CCN(CC)c1ccc(CNc2ccc(Br)cn2)cc1 | 2 | 5 | -7 | i | 29 | i | . | .
CC(=O)c1ccc(NC(=O)Nc2ccncc2)cc1 | 1 | -1 | -8 | i | 12 | i | 34* | -38*
COc1ccc(NC(=O)c2c(C)nn(Cc3ccccc3)c2C)cc1S(=O)(=O)N(C)C | 1 | 8 | 5 | i | -13 | i | . | .
